Experimental data reported in PubChem BioAssay AID652058 (Broad Institute, 2013).
Hit rate of the full screen: of about 1,200 compounds, about 870 (72%) were called active. Inconclusive results (about 3%) are left out.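 The calls were made as follows: active = every test run fits a falling curve whose half-maximal concentration is at most twice the top valid dose; inconclusive = runs disagree, or flat 30 to 70% inhibition, or poor fit; inactive = every run inactive: flat, rising or weaker potency.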 The set was probably picked from earlier hits. A selection follows. Potency and affinity values are given separately.

Assay: blockers of HIV-1 ZM109 envelope-driven cell-cell fusion – HeLa effector, CEM target cells, luciferase, cherry-pick, dose response (AID 652058);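 also: 0% = neutral control wells and -100% = maraviroc 300 nM wells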
Details: HeLa Env/CEM cell fusion, 16-24 h; series mostly up to 35 µM; activity change, negative = inhibition: at the top concentration

Compound	activity change, negative = inhibition
Cc1ccc2c(c1)c1c3n2CCN(CC(N)=O)C3CCC1 (configuration not stated)	81.6% (inactive)
COc1ccc2[nH]c3c(N4CCC(O)(c5cccc(C(F)(F)F)c5)CC4)ncnc3c2c1	-82.8% (inactive)
CCOC(=O)C(C)Oc1cccc2c(=O)n(CC(=O)NCCc3ccc(OC)c(OC)c3)ccc12 (configuration not stated)	-38.6% (inactive)
CC1(C(=O)NCc2ccc3c(c2)OCO3)CCN1Cc1csc2ccccc12 (configuration not stated)	-13.3% (inactive)
COc1ccc(NS(=O)(=O)c2cccc(C(=O)NNC(=O)CNC(=O)c3ccc(C)cc3)c2)cc1	35.8% (inactive)
COc1ccc(NS(=O)(=O)c2ccc3c(c2)OCCO3)cc1OC	-10.5% (inactive)
O=C(Cc1ccc(Cl)cc1Cl)Nc1ccncc1	-15.2% (inactive)
COc1ccc(/C=C/c2nc(S(=O)(=O)c3ccccc3)c(NCCCN(C)C)o2)cc1OC	-36.4% [at 16 µM] (inactive)
COC(=O)c1ccc(NC(=O)c2ccc(CN3CCOCC3)cc2)cc1	-20.5% (inactive)
Nc1ccn([C@@H]2O[C@H](C(=O)NCc3ccc4c(c3)OCO4)[C@@H](O)[C@H]2O)c(=O)n1	14.6% (inactive)
CC(C)CC#Cc1ccc2c(c1)O[C@@H](CN(C)S(=O)(=O)c1ccc(F)cc1)[C@H](C)CN([C@@H](C)CO)S2(=O)=O	-29.4% (inactive)
Cc1cc2ncn(S(=O)(=O)N3CCCCC3)c2cc1C	1.39% (inactive)
CCN1CCN(S(=O)(=O)c2ccc(Cl)c(C(=O)Nc3ccccc3N3CCCC3)c2)CC1	21.8% (inactive)
CNC[C@@H]1Oc2c(N)cccc2C(=O)N([C@@H](C)CO)C[C@@H]1C	15.9% (inactive)
C[C@@H]1CN([C@@H](C)CO)C(=O)c2cccc(NC(=O)c3cnccn3)c2O[C@H]1CN(C)Cc1ccc(Cl)c(Cl)c1	95.2% (inactive)
C[C@H]1CN([C@@H](C)CO)C(=O)c2cccc(NC(=O)C3CCCCC3)c2O[C@H]1CN(C)S(C)(=O)=O	11.4% (inactive)
c1csc(-c2csc3ncnc(NCCCN4CCOCC4)c23)c1	-26.2% (inactive)
Oc1ccc(C=NNc2ccccn2)c(O)c1	23.9% [at 16 µM] (inactive)
COc1ccc(-c2nnc(Nc3nc4c(OC)cccc4s3)o2)cc1	5.13% (inactive)
CCn1ncc(C2=NOC(C(=O)Nc3ccc(C)cc3)C2)c1C (configuration not stated)	6.73% [at 16 µM] (inactive)
Cc1ccc(-n2nnnc2-c2cnn(-c3ccc(F)cc3)c2C(F)(F)F)cc1	4.65% (inactive)
CNC[C@H]1Oc2c(NC(=O)Nc3ccc(C(F)(F)F)cc3)cccc2C(=O)N([C@@H](C)CO)C[C@H]1C	39.4% [at 16 µM] (inactive)
C[C@@H]1CN([C@H](C)CO)C(=O)c2cc(NS(=O)(=O)c3ccc(F)cc3)ccc2O[C@H]1CN(C)Cc1ccc(C(F)(F)F)cc1	-41.2% (inactive)
C[C@H](CO)N1C[C@H](C)[C@H](CN(C)C(=O)Nc2ccccc2)Oc2c(NS(=O)(=O)c3ccc(F)cc3)cccc2C1=O	84.3% [at 16 µM] (inactive)

Compound	activity change, negative = inhibition
Cc1ccc(Cn2ncc3c(N4CCN(c5ccc(C)cc5)CC4)ncnc32)cc1	-44.6% (inactive)
Cc1ccc(-n2ncc3c(N4CCN(c5ccccc5)CC4)ncnc32)c(C)c1	181% (inactive)
COc1cccc(CNc2nc(NCc3ccccc3OC)nc3ccsc23)c1	-21.1% (inactive)
CCOc1ccc(-c2cc(CCCC(=O)Nc3cccc(OC)c3)no2)cc1	71.3% (inactive)
Cc1cc(C(C)(C)C)oc1C(=O)N(CC(=O)NC1CCCC1)Cc1ccc(Cl)cc1	-42.4% (inactive)
CCCc1cc(C(=O)NCc2ccc(OC)cc2)no1	28.6% (inactive)
O=C(CC1C(=O)NCCN1Cc1cccc(F)c1)NC1CCCCC1 (configuration not stated)	-44.7% (inactive)
CCN(CCn1cccn1)C(=O)CC1C(=O)NCCN1CCc1ccccc1 (configuration not stated)	-40.9% (inactive)
COc1ccc(-c2cn3c(C)c(C(=O)Nc4cccc(NC(C)=O)c4)sc3n2)cc1	-22% [at 16 µM] (inactive)
Cn1cc(S(=O)(=O)N2CCOCC2)cc1C(=O)Nc1cccc(Cl)c1	-25.3% (inactive)
COc1cccc(CN2CCC2(C)C(=O)Nc2cccc(Oc3ccccc3)c2)c1OC (configuration not stated)	-31.8% (inactive)
CC(=O)c1ccc([C@H]2C[C@@]34CN(C(=O)OC(C)(C)C)S(=O)(=O)[C@H]3C[C@H]2O4)cc1	40.5% (inactive)
c1ccc(Cc2cnc(N3CCN(Cc4csc5ccccc45)CC3)nc2)cc1	16.5% (inactive)
O=C(NNC(=O)C(c1ccccc1)c1ccccc1)c1ccccn1	-20.2% (inactive)
CC(C)(C)n1nc(Cc2cccc3ccccc23)c2c(N)ncnc21	16.9% (inactive)
C[C@@H]1CN([C@H](C)CO)C(=O)c2cccc(NC(=O)c3ccncc3)c2O[C@@H]1CN(C)Cc1ccc(C(=O)O)cc1	-18.2% (inactive)
COc1ccccc1N1CCN(Cc2ccc(O)c3ncccc23)CC1	41.3% (inactive)
Cc1cc(C)nc(/N=C(\N)Nc2ccc(CC(=O)OC(C)C)cc2)n1	38.8% (inactive)
O=C(Nc1ccc(CN2CCOCC2)cc1)c1ccc(-c2cccc(Cl)c2)o1	117% (inactive)
CCC(=O)NC(=S)Nc1cccc(Cl)c1N1CCCCC1	43.4% (inactive)
COc1ccc([Si](C)(C)[C@H]2[C@H](CCO)O[C@@]3(C(=O)N(Cc4cccc(N5CCOC5=O)c4)c4ccccc43)[C@@H]2C)cc1	-36.4% (inactive)
O=C(Nc1cccn(Cc2c(Cl)cccc2Cl)c1=O)c1ccc(Cl)cc1	55.6% (inactive)
O=C(NCc1ccccc1)c1ccc(C(=O)NCc2ccccc2)cc1	-58.9% (inactive)
